# Screens: PubChem, National Center for Advancing Translational Sciences (NCATS)
# G9a inh: blocks human histone lysine methyltransferase G9a. AID 504332. actives 8.8% (n = 350,000). Q96KQ7. G9a H3K9 monomethylation, AlphaScreen, 2 h. Potency, µM (highest dose often 102 µM), without a hit: at the top dose activity, negative = inhibition, usual class: inhibitors; further: on the % scale 0 is the no-effect control and ±100 the full control effect; nearly all actives have a fitted effect of over 75% in size
#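 G9a (20 nM) preincubated 15 min RT with compounds, then 500 nM biotinylated H3K9 peptide and 20 uM SAM added; 2 h RT reaction. Monomethyl-H3K9 product detected by AlphaScreen with anti-H3K9me1 antibody, streptavidin donor and anti-rabbit IgG acceptor beads.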
# PLK1 PBD inh: PLK1 (human) polo-box domain binding inhibition. Plk1 PBD binding of FITC phosphopeptide, fluorescence polarization. actives 2.8% (n = 360,000). P53350. Potency, µM, for the others: max response, negative = inhibition, usual class: inhibitors; further: series mostly up to about 57 µM; on the % scale 0 is the no-effect control and ±100 the full control effect; nearly all actives have a fitted effect of over 65% in size
# HP1b chromo inh: HP1-beta chromodomain-methylated histone interaction inhibition; AlphaScreen HP1-beta / biotin-H3K9me3 peptide binding; Potency, µM (highest dose often 114 µM), inactives show at the top dose activity change, negative = inhibition, hits mostly inhibitors; actives 0.56% (n = 390,000); further: nearly all actives have a fitted effect of over 70% in size
#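 AlphaScreen: HP1-beta (50 nM) preformed 30 min with biotin-H3(1-18)K9me3 peptide (50 nM) in PBS pH 7.4, 0.01% Tween-20. Compound added for 30 min at RT, then streptavidin donor/nickel chelate acceptor beads (10 ug/mL) for 30 min.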
# JMJD2A Tudor inh: inhibitors of human JMJD2A Tudor domain | O75164 | AlphaScreen JMJD2A-Tudor / H3K4me3 peptide binding | Potency, µM (highest dose often 114 µM), without a hit: top-dose activity change, negative = inhibition, hits mostly inhibitors | actives 4.4% (n = 390,000) | AID 504339; further: on the % scale 0 is the no-effect control and ±100 the full control effect; nearly all actives have a fitted effect of over 50% in size
# BAZ2B block: blocks human BAZ2B; AlphaScreen BAZ2B-H3K14Ac peptide displacement; Potency, µM (series often up to 114 µM), for the others: top-dose activity change, negative = inhibition, hits mostly inhibitors; actives 4.4% (n = 360,000); AID 504333; further: on the % scale 0 is the no-effect control and ±100 the full control effect; nearly all actives have a fitted effect of over 60% in size
# Target sequence (Q9UIF8 whole entry, looked up): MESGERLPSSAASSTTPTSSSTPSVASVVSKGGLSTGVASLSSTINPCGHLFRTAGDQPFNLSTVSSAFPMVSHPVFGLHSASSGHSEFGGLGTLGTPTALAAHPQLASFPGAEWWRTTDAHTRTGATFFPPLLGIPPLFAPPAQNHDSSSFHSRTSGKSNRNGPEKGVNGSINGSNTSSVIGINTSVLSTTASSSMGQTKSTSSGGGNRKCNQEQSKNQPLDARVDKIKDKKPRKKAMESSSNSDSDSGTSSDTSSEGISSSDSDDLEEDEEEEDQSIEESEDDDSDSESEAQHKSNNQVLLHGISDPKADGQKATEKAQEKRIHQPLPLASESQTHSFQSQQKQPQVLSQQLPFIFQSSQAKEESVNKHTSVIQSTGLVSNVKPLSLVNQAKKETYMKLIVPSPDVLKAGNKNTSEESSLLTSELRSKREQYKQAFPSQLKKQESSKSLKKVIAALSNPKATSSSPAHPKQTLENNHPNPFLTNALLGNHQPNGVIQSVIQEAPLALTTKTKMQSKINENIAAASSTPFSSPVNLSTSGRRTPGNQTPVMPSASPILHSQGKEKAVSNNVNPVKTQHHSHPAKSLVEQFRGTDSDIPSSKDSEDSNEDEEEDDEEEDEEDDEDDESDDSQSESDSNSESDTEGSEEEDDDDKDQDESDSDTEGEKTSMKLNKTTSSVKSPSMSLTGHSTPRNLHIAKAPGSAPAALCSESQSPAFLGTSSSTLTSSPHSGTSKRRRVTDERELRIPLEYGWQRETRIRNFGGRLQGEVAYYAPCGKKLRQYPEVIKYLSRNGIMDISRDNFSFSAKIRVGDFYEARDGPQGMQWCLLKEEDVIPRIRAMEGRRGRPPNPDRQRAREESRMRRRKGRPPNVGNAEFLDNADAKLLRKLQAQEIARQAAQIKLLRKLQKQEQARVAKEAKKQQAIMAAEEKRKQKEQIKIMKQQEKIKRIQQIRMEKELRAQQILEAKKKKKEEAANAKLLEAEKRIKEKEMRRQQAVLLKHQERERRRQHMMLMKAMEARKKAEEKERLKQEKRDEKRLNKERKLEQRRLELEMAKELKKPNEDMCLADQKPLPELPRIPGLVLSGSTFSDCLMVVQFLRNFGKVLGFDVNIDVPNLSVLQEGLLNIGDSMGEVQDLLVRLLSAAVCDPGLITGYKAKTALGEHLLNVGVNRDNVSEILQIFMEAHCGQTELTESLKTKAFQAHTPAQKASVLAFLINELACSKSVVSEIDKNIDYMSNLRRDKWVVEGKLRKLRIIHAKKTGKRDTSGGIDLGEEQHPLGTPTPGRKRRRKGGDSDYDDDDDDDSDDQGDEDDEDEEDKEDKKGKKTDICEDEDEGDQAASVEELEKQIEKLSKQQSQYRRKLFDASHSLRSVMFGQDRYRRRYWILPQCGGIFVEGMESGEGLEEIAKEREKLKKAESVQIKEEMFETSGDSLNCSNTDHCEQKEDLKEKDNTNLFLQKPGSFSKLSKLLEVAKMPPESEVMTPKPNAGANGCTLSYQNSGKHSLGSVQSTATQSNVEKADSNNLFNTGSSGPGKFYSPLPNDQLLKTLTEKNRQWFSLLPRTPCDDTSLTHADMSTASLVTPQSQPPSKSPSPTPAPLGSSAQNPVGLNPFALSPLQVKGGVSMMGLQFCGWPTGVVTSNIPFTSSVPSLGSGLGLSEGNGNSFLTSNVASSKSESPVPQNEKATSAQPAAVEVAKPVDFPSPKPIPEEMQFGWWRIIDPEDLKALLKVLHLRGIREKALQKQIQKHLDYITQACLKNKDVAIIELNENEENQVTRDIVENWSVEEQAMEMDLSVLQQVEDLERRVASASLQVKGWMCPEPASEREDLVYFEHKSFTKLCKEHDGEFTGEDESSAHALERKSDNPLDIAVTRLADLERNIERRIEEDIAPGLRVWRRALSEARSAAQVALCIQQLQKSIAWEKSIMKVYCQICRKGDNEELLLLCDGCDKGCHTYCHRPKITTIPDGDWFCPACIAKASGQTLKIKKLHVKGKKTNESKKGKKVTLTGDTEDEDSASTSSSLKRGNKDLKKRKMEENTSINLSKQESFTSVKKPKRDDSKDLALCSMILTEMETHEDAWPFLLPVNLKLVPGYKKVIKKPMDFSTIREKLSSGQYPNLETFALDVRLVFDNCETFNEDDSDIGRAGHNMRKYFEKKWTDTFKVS
#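 AlphaScreen displacement: compounds (up to 110uM) incubated 30 min at room temperature with a preformed 50 nM BAZ2B/50 nM biotinylated H3K14Ac peptide complex in PBS pH 7.4 with Tween-20. Donor and acceptor beads at 10 ug/mL final added, 20 min light-protected before reading.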
# Sfp PPTase inh: blocks B. subtilis Sfp PPTase activity. Q9F4F7. Biochemical Sfp PPTase activity, qHTS. Potency, µM, without a hit: largest response in the series, negative = inhibition, actives largely listed as inhibitors. actives 3.5% (n = 310,000);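 further: the enzyme is Sfp with the accession as filed and its product quenches rhodamine fluorescence; 0% = enzyme reaction without inhibitor and -100% = no enzyme wells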
#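 With Hepes-Na pH 7.6 buffer containing 10 mM MgCl2, Sfp (15 nM) modified BHQ-2-YbbR (12.5 uM) using rhodamine-CoA (5 uM). Two reads 30 minutes apart at 525/598 nm yielded each well's rate.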
# * = called active by the depositor; ? = inconclusive; . = no result shown; [ ] = remark or other dose. Sampled rows, rich in hits. Any-hit rate of the full collection: about 12%. The call rests on the fitted dose curve; in most records, active means well fitted curve in the direction sought with a large enough effect; inconclusive means small, poorly fitted or top-dose-only effect, or another doubt; inactive means no such curve, though single readings can be large; an effect the other way counts as inactive or inconclusive. Potency means the concentration at half of the fitted maximal effect.
SMILES,G9a inh,PLK1 PBD inh,HP1b chromo inh,JMJD2A Tudor inh,BAZ2B block,Sfp PPTase inh
CCOC1=C2CN(S(=O)(=O)c3ccc(C)cc3)[C@H](c3ccccc3)C[C@@H]2N(S(=O)(=O)c2ccccc2C)[C@H](c2ccccc2)C1,.,-2.8%,.,.,.,.
CCNC(=S)NNC(=O)c1ccccn1,-10.6%,-4.3%,36.6%,25.1µM*,3.16µM*,-9.3%
Cc1ccc(S(=O)(=O)N2CCC(N3CCN(C)CC3)CC2)cc1Cl,-20.4%,-8.7%,-12.8%,-11.0%,-1.7%,5.6%
Cc1ccccc1Nc1c(-c2ccc(N3CCOCC3)cc2)nc2cccc(C)n12,14.1µM*,.,?,22.4µM*,?,.
Cc1c(NC(=O)CC(=O)Nc2c(C)n(C)n(-c3ccccc3)c2=O)c(=O)n(-c2ccccc2)n1C,2.0%[59 µM],-5.7%,12.3%,-14.9%,-6.0%,15.9%
CCOc1ccc(NC(=O)c2cc3c(C)nn(-c4ccccc4)c3s2)cc1,-6.4%[59 µM],.,32.3%,-2.4%,0.8%,.
CN(C)CCn1c(=S)[nH]c2ncccc2c1=O,28.2µM*,3.0%,-0.3%,6.9%,-34.9%,50.1µM*
NC(=O)N/N=C/c1c(F)c(F)c(F)c(F)c1F,.,21.2µM*,-2.0%,11.2µM*,-1.6%,27.7%
COc1ccccc1C(=O)Nc1nnc2n1CCS2,11.2µM*,.,12.0%[57 µM],?,-13.6%,.
CCOC(=O)/C(=N\Nc1ccc(Br)cc1)N1CC(C)OC(C)C1 (stereo unspecified),3.16µM*,-1.2%,7.4%,?,-31.3%,-10.5%
OC(CNCc1ccccc1)Cn1ccc2ccccc21 (stereo unspecified),?,-12.5%,?,22.4µM*,?,-6.9%
COc1ccc(-c2sc(Nc3ccccc3)n[n+]2-c2ccccc2)cc1Br,-47.8%[12.7 µM],?,2.1%,79.4µM*,50.1µM*,.
COc1ccc(Nc2nc3cc(-c4ccccc4C)sc3c(=O)n2C)cc1OC,.,-1.1%,.,.,.,.
CC(C)(C)c1ccc(C(=O)NCCC(=O)NCc2cccs2)cc1,9.2%,26.7µM*,8.0%,?,1.3%,10.4%
CC(=O)Nc1ccc(S(=O)(=O)Nc2nnc(C(C)C)s2)cc1,25.1µM*,?,-2.4%,-33.3%,?,-3.2%
Cc1ccc(NC(=O)C2(C)CCN2C(=O)Cc2cc(F)ccc2F)cc1 (stereo unspecified),.,-3.7%,.,.,.,.
N#CC1=C(SCC(=O)Nc2ccc(C(=O)O)cc2)NC(=O)CC1c1ccco1 (stereo unspecified),.,-18.8%,4.6%,-21.1%,-20.9%,31.6µM*
CCN(CC)C(=O)CSc1nc2cc3c(cc2c(=O)n1CCCCCC(=O)NCCc1ccc(OC)c(OC)c1)OCO3,5.2%[59 µM],.,22.5%,-12.3%,-9.7%,.
CCC(C)n1ncn(-c2ccc(N3CCN(c4ccc(O)cc4)CC3)cc2)c1=O (stereo unspecified),7.94µM*,-2.2%,?,89.1µM*,-31.6%,-26.1%
CCN(CC)c1ccc(NC(=O)CCS(=O)(=O)c2cc3c(cc2Cl)NC(=O)CO3)c(C)c1,-4.8%[59 µM],.,37.0%,-16.4%,-1.5%,.
Cc1csc2nc(CCNS(=O)(=O)c3ccccc3)cn12,15.7%[59 µM],.,30.2%[57 µM],6.1%,0.0%,.
COc1ccccc1/C=C/c1nc(C#N)c(NC2CCCCC2)o1,-9.3%[59 µM],.,-0.1%,17.6%,-9.1%,.
COc1ccc(C2c3sc(=O)[nH]c3SC3C4CCC(C4)C23)cc1OC (stereo unspecified),8.91µM*,?,?,?,?,2.3%
Cc1ncc(N=Nc2ccccc2Cl)c(-c2ccccc2)n1,?,-2.6%,15.8µM*,50.1µM*,11.2µM*,2.7%
O=C(CNC(=O)c1ccccc1)N[C@H](C(=O)Nc1cc(C(F)(F)F)ccc1Cl)c1ccccc1,.,.,.,-28.1%,.,.
SMILES,G9a inh,PLK1 PBD inh,HP1b chromo inh,JMJD2A Tudor inh,BAZ2B block,Sfp PPTase inh
Cc1cc(/C=N/NC(N)=S)c(C)n1-c1ccc(Br)cc1,0.2%[59 µM],-5.7%,7.9%,-25.5%,?,-28.7%
CCOc1ccc(NC(=S)N2CCC(C(=O)c3ccc(F)cc3)CC2)cc1,.,?,-4.5%,-34.8%,.,.
COCOCCn1cc(CN2CCS(=O)(=O)N(Cc3ccc(-c4ccc(OC)c(OC)c4)cc3)C(CC(C)C)C2=O)nn1 (stereo unspecified),.,-2.7%,.,.,.,.
CCc1nc2sc(C(C)=O)c(N)c2c2c1CCCC2,-0.2%[12.7 µM],-16.4%,90.7%,30.4%,-5.5%,-21.6%
CCc1noc(-c2ccc(N(C)Cc3ccc(OC)cc3)c([N+](=O)[O-])c2)n1,-27.9%[59 µM],.,11.6%,-11.6%,-1.8%,.
CCN(CC)C(=O)N1CCc2ccccc21,.,29.9µM*,-1.9%,-30.6%,-5.9%,17.4%
COC(=O)c1ccccc1-c1ccc(C=O)o1,-44.0%,-2.5%,26.9%,-2.8%,4.0%,13.6%
COCc1c(C(=O)NC2CCCCC2)sc2cccc(F)c12,-2.4%[2.33 µM],2.2%,60.2%,28.8%,12.0%,.
CCCCCC1C(C(=O)OCC)C(=O)NC1(C(=O)OCC)C(=O)OCC (stereo unspecified),.,-0.2%,18.5%,-4.1%,.,.
Cc1ccc(/C=c2\sc3nc(-c4ccccc4Br)nn3c2=O)o1,3.55µM*,-26.3%,0.7%,50.1µM*,50.1µM*,?
CCc1ccc(Nc2ccc(S(=O)(=O)N3CCOCC3)cc2[N+](=O)[O-])cc1,28.2µM*,-15.6%,?,11.2µM*,11.2µM*,15.9%
N#C/C(C(=O)NCc1ccco1)=C1/SC(Cc2ccc(Cl)cc2)C(=O)N1c1ccccc1 (stereo unspecified),-16.1%[59 µM],-3.3%,-5.8%,-20.7%,11.2%,39.8µM*
CSc1nnc(-c2ccccc2N=Cc2c(C)[nH]n(-c3ccccc3)c2=O)c(=O)[nH]1,20.5%[0.501 µM],-8.6%,11.5%,-17.8%,?,11.2%
COc1cccc(/C=C2\SC(=S)N(N3CCOCC3)C2=O)c1OC,?,-3.0%,?,?,17.8µM*,-19.6%
S=C(NCc1ccccc1)N1CCn2cccc2C1c1ccncc1 (stereo unspecified),?,16.8µM*,42.2%,-24.6%,?,14.9%
CCOc1nc2cnccc2n(CC(=O)Nc2cccc(C)c2)c1=O,18.0%,-20.2%,32.7%,-17.6%,-3.0%,2.4%
CC(C)N(Cc1cc2ccccc2[nH]c1=O)C(=O)c1ccco1,50.1µM*,-3.5%,20.0%,-9.0%,-8.9%,50.1µM*
CC(=O)Nc1cccc(C(=O)OCC(=O)NC(=O)C2CCCCC2)c1,.,.,61.3%,-6.4%,.,.
CCOc1ccc(CCNC(=O)Cc2ccc(NC(=O)N3CCSc4ncccc43)cc2)cc1,4.1%[59 µM],.,41.3%,-8.3%,-11.3%,.
COCCCN1C(=O)/C(=C\c2cccs2)C(C(=O)OC)=C1C,?,7.1%,-3.1%,-34.5%,?,7.0%
